Most compounds without a hit are left out; they make up all but 1.6% or so of the library.
KCNQ2 enhance = potentiators of rat KCNQ2 potassium channel; Potassium voltage-gated channel subfamily KQT member 2 (Rattus norvegicus), O88943; CHO-K1 KCNQ2, FluxOR thallium flux fluorescence; hits give high values; B-score at 10 µM; actives 0.54% (n = 310,000); AID 2239, 2010;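 active = fluorescence ratio B-score at least 3 SD of library B-scores, with initial fluorescence B-score within 3 of them, cut at about 5.3 in these data; same plate scores as AID 2156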;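 note: B-score of peak minus minimum over baseline fluorescence ratio after K+ and Tl+ stimulus; positive B-score means potentiation of KCNQ2 with more thallium influx and brighter signal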
KCNQ2 block = rat KCNQ2 potassium channel inhibitors, primary screen, cell-based, CHO-K1, FluxOR thallium flux, B-score; Potassium voltage-gated channel subfamily KQT member 2 (Rattus norvegicus), O88943; 20 min; hits give low values; B-score at 10 µM; actives 1.1% (n = 310,000);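 active = fluorescence ratio B-score at most minus 3 library SDs, with starting brightness B-score within 2 library SDs, cut at about -5.5 in these data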
Kir21 conf inh = mouse Kir2.1 channel blockers, retest, confirmation, cell-based, FluxOR thallium flux, duplicate. shares compounds with KCNQ2 enhance. Kir2.1-expressing cells, FluxOR thallium flux fluorescence; hits give low values. Tl flux remaining, % of negative control (hits give low values), % at 10 µM. actives 41% (n = 2,300);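 active = Primary-screen hit whose thallium flux fell at least 3 control SD below untreated wells in both duplicates, with normal baseline fluorescence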;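 note: 0% = blank wells without stimulus and 100% = stimulated no-compound controls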
HEK293 Tl flux = parental HEK293 activity in Kir2.1 inhibitor counter-screen | shares compounds with KCNQ2 enhance | parental HEK293 cells, FluxOR thallium flux fluorescence; 0% = unstimulated blank wells | FluxOR signal as % of negative control (100 = no effect), % at 10 µM | actives 19% (n = 2,300);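 active = dye signal at least 3 control SD above or below untreated wells in both duplicates, raw fluorescence within 3, either direction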;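 note: percent is based on the flux ratio of peak minus minimum fluorescence over baseline F0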
CHO-K1 ctr = nonspecific thallium flux increase in parental CHO-K1, confirmation, counter-screen for KCNQ2 potentiator project, cell-based, FluxOR thallium flux, duplicate. shares compounds with KCNQ2 enhance. parental CHO-K1 cells, FluxOR thallium flux fluorescence; zero = vehicle mean+3SD, 100% = vehicle-minus-blank window. activity increase over 3SD of controls, % at 10 µM. actives 43% (n = 1,200);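 active = signal rise of at least 3 SD above the untreated control mean, in both duplicate wells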;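 note: counter screen of KCNQ2 potentiator hits so any rise reflects channel-independent effects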
KCNQ1 pot spec = human KCNQ1 channel potentiation off-target, confirmation, selectivity assay for KCNQ2 potentiator project, cell-based, CHO, FluxOR thallium flux; activation over 3SD threshold, % at 10 µM; CHO KCNQ1 stable, FluxOR thallium flux fluorescence; beyond 3SD, as % of vehicle-control signal; shares compounds with KCNQ2 enhance; actives 28% (n = 1,200);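 active = fluorescence ratio rise of at least 3 SD of vehicle wells above their mean, in both replicate wells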;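 note: 0% = vehicle mean plus 3 SD and 100% = vehicle minus unstimulated blank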
Target sequence (P51787 whole entry, looked up): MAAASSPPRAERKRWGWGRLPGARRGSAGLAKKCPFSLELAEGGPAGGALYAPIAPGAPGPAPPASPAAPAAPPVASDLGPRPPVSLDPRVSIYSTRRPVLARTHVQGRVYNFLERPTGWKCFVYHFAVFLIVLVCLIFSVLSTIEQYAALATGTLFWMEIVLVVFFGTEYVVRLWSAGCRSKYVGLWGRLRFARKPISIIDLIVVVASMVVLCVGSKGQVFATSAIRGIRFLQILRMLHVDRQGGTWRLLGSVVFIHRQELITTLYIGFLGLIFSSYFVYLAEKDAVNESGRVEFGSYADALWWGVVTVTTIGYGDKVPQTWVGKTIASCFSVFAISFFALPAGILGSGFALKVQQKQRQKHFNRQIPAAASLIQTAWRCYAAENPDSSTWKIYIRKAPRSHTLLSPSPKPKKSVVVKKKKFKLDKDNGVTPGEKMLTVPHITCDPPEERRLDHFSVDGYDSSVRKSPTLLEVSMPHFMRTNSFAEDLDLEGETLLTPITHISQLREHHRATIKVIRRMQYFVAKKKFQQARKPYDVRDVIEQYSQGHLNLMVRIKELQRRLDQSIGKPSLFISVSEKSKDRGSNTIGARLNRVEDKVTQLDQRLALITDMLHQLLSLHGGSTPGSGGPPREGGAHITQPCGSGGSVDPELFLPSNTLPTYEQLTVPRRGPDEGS
KCNQ2 pot confirm = rat KCNQ2 channel potentiators, confirmation, cell-based, CHO, FluxOR thallium flux, duplicate. shares compounds with KCNQ2 enhance. CHO-KCNQ2 cells, FluxOR thallium flux fluorescence. potentiation, less the hit threshold, % at 10 µM. actives 68% (n = 1,200). AID 2287, 2010;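 active = fluorescence ratio rising 3 SD or more over the vehicle control mean in both replicates, plus primary screen hit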;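 note: peak minus minimum thallium fluorescence divided by baseline after K/Tl stimulus; 0% = vehicle mean plus 3 SD and 100% = vehicle minus unstimulated blank difference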
Kir2-1 sel = mouse Kir2.1 channel activation off-target, confirmation, selectivity assay for KCNQ2 potentiator project, cell-based, HEK293, FluxOR thallium flux; actives 2% (n = 1,200); shares compounds with KCNQ2 enhance; activity over 3SD threshold, % at 10 µM; HEK293 Kir2.1, FluxOR thallium flux fluorescence;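 active = fluorescence ratio rise of at least 3 SD above the vehicle-control mean, seen in both replicates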;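 note: 0% = vehicle mean plus 3 SD and 100% = vehicle minus no-stimulus blank window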
KCNQ2 W236L pot = potentiators of retigabine-insensitive KCNQ2 W236L, mechanism study for KCNQ2 potentiator project, cell-based, rat KCNQ2 W236L, CHO, automated patch clamp | shares compounds with KCNQ2 enhance | automated patch clamp current | actives 10% (n = 940) | current increase over 3SD of negative controls (%), hits give high values, % at 25 µM;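 active = current increase at least 3 SD of the untreated controls above them in both duplicate recordings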
An asterisk follows results filed as active.

Screening Cc1ccc(SCCNC(=S)Nc2ccc(C)c(C)c2)cc1 returned KCNQ2 enhance 10.4*, KCNQ2 block inactive, Kir21 conf inh inactive, HEK293 Tl flux 72.5%*, CHO-K1 ctr 1.9*, KCNQ1 pot spec 15.9*, KCNQ2 pot confirm -2.2, Kir2-1 sel -31.8 and KCNQ2 W236L pot inactive.
`C=CCn1c(SCc2ccccc2C#N)nnc1-c1cc(Br)ccc1O` gave KCNQ2 block inactive, Kir21 conf inh inactive and HEK293 Tl flux inactive.
For N=c1oc2ccc3ccccc3c2cc1C(N)=S the results were KCNQ2 enhance 0.73 and KCNQ2 block inactive.
Screening N#CC(c1ccc(F)cc1)c1ccc(C(=O)c2ccc(F)cc2)cc1 (configuration not stated) returned KCNQ2 block inactive.
`COc1cccc(NC(=O)c2ccc3c(c2)CCN3S(C)(=O)=O)c1` gave KCNQ2 enhance 17.1*, KCNQ2 block inactive, Kir21 conf inh inactive, HEK293 Tl flux inactive, CHO-K1 ctr 2.5*, KCNQ1 pot spec -13.6, KCNQ2 pot confirm -31.5 and Kir2-1 sel -40.0.
Cc1ccc(C(C)C)c(OCC(O)CN2CCc3ccccc3C2)c1 (configuration not stated) was read as KCNQ2 block inactive, Kir21 conf inh 63.0%* and HEK293 Tl flux inactive.
COc1ccc(/C=N/N2CCN(c3ccccc3OC)CC2)cc1OC was read as KCNQ2 enhance 0.01 and KCNQ2 block inactive.
For O=C(Nc1ccncc1)C1CC1c1ccccc1 (configuration not stated) the results were KCNQ2 enhance 0.89 and KCNQ2 block inactive.
Screening O=C(C[n+]1cc(Br)cc(Br)c1)c1ccc(Cl)cc1 returned KCNQ2 block inactive.
Screening Cc1ccc(N=Nc2ccc(O)c3ncccc23)cc1 returned KCNQ2 enhance 8.3*, KCNQ2 block inactive, Kir21 conf inh inactive, HEK293 Tl flux inactive, CHO-K1 ctr -11.7, KCNQ1 pot spec 27.0*, KCNQ2 pot confirm 13.0*, Kir2-1 sel -35.0 and KCNQ2 W236L pot inactive.
Cc1cc(C(=O)Nc2cccc3ccccc23)c(C)o1 was read as KCNQ2 enhance 1.67 and KCNQ2 block inactive.
COc1ccc(-c2nc(N3CCCCCC3)sc2C(=O)c2ccccc2)cc1 was read as KCNQ2 block inactive.
For Cc1ccc2nc(Cl)c(CNCc3ccccc3)cc2c1 the results were KCNQ2 block inactive, Kir21 conf inh 20.5%* and HEK293 Tl flux inactive.
`CCn1c(C(=O)Nc2ccsc2C(=O)OC)cc2sc(Cl)cc21` gave KCNQ2 block inactive.
For COC(=O)[C@@H]1CC[C@H](C)[C@@H](c2ccc(C)cc2)N1C(=O)c1ccc(/C=N/OC[C@@H](O)COCc2ccco2)cc1 the results were KCNQ2 block inactive.
Screening Cc1ccccc1OCc1nc2ccccc2c(=O)n1/N=C/c1cn[nH]c1-c1ccccc1 returned KCNQ2 block inactive.
